This excerpt belongs to a sample that is enriched for hits.
IDE exosite FP – insulin-degrading enzyme (human) exo-site inhibition; P14735; z-score at 20 µM; purified IDE, FL-6b probe fluorescence polarization; active compounds read low; 6.3% of 17,000 active; AID 1259349;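 active = z-score of -3 or lower, meaning strong loss of probe binding signal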;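 note: His-tagged human IDE residues 42-1019 made in E. coli with 30 nM FL-6b probe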
Target sequence (P14735 42-1019 limits assumed): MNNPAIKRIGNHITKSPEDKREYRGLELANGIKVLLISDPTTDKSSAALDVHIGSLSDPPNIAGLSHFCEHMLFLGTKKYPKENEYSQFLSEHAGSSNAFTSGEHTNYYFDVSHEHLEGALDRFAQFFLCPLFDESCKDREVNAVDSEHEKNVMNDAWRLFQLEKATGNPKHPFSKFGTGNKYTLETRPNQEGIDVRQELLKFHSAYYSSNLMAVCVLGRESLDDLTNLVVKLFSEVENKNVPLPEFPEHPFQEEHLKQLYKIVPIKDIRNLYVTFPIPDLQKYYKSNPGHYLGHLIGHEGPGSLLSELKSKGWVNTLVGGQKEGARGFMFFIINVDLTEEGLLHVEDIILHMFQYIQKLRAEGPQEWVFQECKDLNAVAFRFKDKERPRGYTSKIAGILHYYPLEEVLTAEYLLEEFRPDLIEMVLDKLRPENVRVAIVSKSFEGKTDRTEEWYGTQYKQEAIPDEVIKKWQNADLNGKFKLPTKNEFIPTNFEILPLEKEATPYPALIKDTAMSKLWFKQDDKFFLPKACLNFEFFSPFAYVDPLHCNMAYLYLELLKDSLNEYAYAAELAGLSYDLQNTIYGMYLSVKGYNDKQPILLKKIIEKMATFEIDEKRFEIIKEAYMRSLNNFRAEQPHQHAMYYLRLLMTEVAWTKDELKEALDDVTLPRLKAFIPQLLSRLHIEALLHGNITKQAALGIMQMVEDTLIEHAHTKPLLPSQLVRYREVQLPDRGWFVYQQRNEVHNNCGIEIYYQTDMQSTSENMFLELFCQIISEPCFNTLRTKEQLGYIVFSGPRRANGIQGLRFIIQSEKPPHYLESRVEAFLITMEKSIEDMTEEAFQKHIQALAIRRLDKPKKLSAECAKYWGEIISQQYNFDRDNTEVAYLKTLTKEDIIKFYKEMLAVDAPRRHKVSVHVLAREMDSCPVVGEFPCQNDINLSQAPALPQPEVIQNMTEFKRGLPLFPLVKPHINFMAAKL
The depositor's hits bear a star; ! = not active in a repeat.

What do the screens show for `CC(C)(O)C#Cc1ccc([C@@H]2[C@@H](CO)N3CCCCN(C(=O)c4cccnc4)C[C@@H]23)cc1`?
IDE exosite FP: 3.4

What do the screens show for `COc1cccc(-c2ccc([C@@H]3[C@H](CO)N4CCCCN(S(=O)(=O)c5cn(C)cn5)C[C@@H]34)cc2)c1`?
IDE exosite FP: -11*

How did O=C(c1cccnc1)N1CCCCN2[C@H](CO)[C@@H](c3ccc(C#Cc4ccccn4)cc3)[C@H]2C1 do in these assays?
IDE exosite FP: -4.7*

Results for COCC(=O)N1C[C@H]2[C@@H](c3ccccc31)[C@@H](CO)N2Cc1cc(F)ccc1F ?
IDE exosite FP: 1.4

How did COc1cccc(C#Cc2ccc([C@@H]3[C@H]4CN(C(=O)C5CC5)CC(=O)N4[C@H]3CO)cc2)c1 do in these assays?
IDE exosite FP: -0.064

What do the screens show for `C/C=C/c1ccc([C@@H]2[C@@H](CO)N3C(=O)CN(Cc4ccc(C)cc4)C[C@@H]23)cc1`?
IDE exosite FP: 1.2

How did O=C1CN(Cc2ccccc2)C[C@@H]2[C@H](c3ccc(-c4ccccc4F)cc3)[C@@H](CO)N12 do in these assays?
IDE exosite FP: 1.2

How did COc1ccc(-c2ccc([C@@H]3[C@@H](C#N)N(C(=O)C4CCC4)[C@H]3CO)cc2)cc1 do in these assays?
IDE exosite FP: 5.7

Results for COCC(=O)N1[C@@H](C#N)[C@H](c2ccccc2-c2cccc(F)c2)[C@@H]1CO ?
IDE exosite FP: 3

How did Cc1ccccc1-c1ccc(C2[C@@H]3CN(S(=O)(=O)c4ccccc4C)C[C@H]2N3)cc1 (stereo not given in full) do in these assays?
IDE exosite FP: -11*!

Results for CCCNC(=O)N1CC(=O)N2[C@H](C1)[C@@H](c1ccc(C#Cc3cccc(OC)c3)cc1)[C@@H]2CO ?
IDE exosite FP: 0.17

How did CC(C)NC(=O)N1CCCCN2[C@H](CO)[C@@H](c3ccc(Br)cc3)[C@@H]2C1 do in these assays?
IDE exosite FP: 1.7

How did COCCNC(=O)[C@@H]1[C@@H](CO)[C@@H]2Cn3c(cccc3=O)[C@H]1N2Cc1cccc(Cl)c1 do in these assays?
IDE exosite FP: 0.62

How did COc1ccccc1C#Cc1ccc([C@H]2[C@@H](C#N)N(C(=O)C3CCC3)[C@@H]2CO)cc1 do in these assays?
IDE exosite FP: -7.8*

Results for O=C(Nc1cccc(Cl)c1)N[C@H]1CC[C@H](CCn2cc(Cc3ccccc3)nn2)O[C@@H]1CO ?
IDE exosite FP: 0.55

Results for C/C=C/c1ccc([C@H]2[C@@H](CO)N3CCCCN(C(=O)Nc4ccccc4F)C[C@@H]23)cc1 ?
IDE exosite FP: -0.84

What do the screens show for `Cc1ccc(-c2ccc([C@@H]3[C@H]4CN(C(=O)c5ccncc5)CCCCN4[C@H]3CO)cc2)cc1`?
IDE exosite FP: -2.6

Results for COCC(=O)N1[C@H](CO)[C@@H](c2ccc(-c3cccc(F)c3)cc2)[C@@H]1C#N ?
IDE exosite FP: 1.6

How did C[C@@H]1CN([C@@H](C)CO)C(=O)c2ccccc2-c2ccccc2CO[C@@H]1CN(C)S(=O)(=O)c1cccs1 do in these assays?
IDE exosite FP: -0.15

Results for COCCN(C[C@@H]1N[C@@H](CO)[C@H]1c1ccc(-c2cccnc2)cc1)C(C)=O ?
IDE exosite FP: 0.85

What do the screens show for `O=C(Nc1ccccc1F)N1CC(=O)N2[C@H](C1)[C@@H](c1ccc(C#Cc3ccccc3)cc1)[C@@H]2CO`?
IDE exosite FP: -2.8

Results for O=C(Cc1ccccc1)N1CC(=O)N2[C@H](CO)[C@@H](c3ccc(Br)cc3)[C@H]2C1 ?
IDE exosite FP: 0.34

What do the screens show for `CCC(=O)N1CC(=O)N2[C@H](CO)[C@@H](c3ccc(C#Cc4cccc(F)c4)cc3)[C@@H]2C1`?
IDE exosite FP: -1.1

What do the screens show for `Fc1cccc(CN2[C@@H]3CNC[C@H]2C3c2ccc(/C=C/c3ccccc3)cc2)c1` (stereo not given in full)?
IDE exosite FP: 2.1

What do the screens show for `CCCNC(=O)N1C[C@@H]2N[C@H](C1)C2c1ccc(-c2cccnc2)cc1` (stereo not given in full)?
IDE exosite FP: 1.8

Results for Cc1ccccc1-c1ccc(C2[C@@H]3CN(C(=O)C4CCOCC4)C[C@H]2N3)cc1 (stereo not given in full) ?
IDE exosite FP: -7.7*!

How did Cc1cccc(-c2ccc([C@@H]3[C@@H](CO)N4CCCCN(S(=O)(=O)c5cccc(C)c5)C[C@H]34)cc2)c1 do in these assays?
IDE exosite FP: 3.6

How did COc1ccc(C#Cc2ccc([C@H]3[C@H](CO)N4C(=O)CN(C(=O)C5CCOCC5)C[C@@H]34)cc2)cc1 do in these assays?
IDE exosite FP: -1.1

How did O=C(NC[C@H]1[C@@H](c2ccccc2)[C@@H](CO)N1C(=O)Cc1cccnc1)C1CC1 do in these assays?
IDE exosite FP: 4.4

How did COc1ccccc1-c1ccc([C@@H]2[C@H](CO)N3CCCCN(C(=O)CN4CCOCC4)C[C@@H]23)cc1 do in these assays?
IDE exosite FP: -15*

What do the screens show for `COc1ccccc1-c1ccc([C@H]2[C@@H](CO)N(C(=O)c3cccc(F)c3)[C@H]2C#N)cc1`?
IDE exosite FP: -4.2*

Results for COc1cccc(-c2ccc([C@@H]3[C@@H](CO)N4CCCCN(C(=O)NC(C)C)C[C@@H]34)cc2)c1 ?
IDE exosite FP: -6*

How did COC(=O)C[C@H]1C[C@@H]2c3cc(NC(=O)C4CCOCC4)ccc3O[C@@H]2[C@H](CO)O1 do in these assays?
IDE exosite FP: -0.99

Results for Cc1ccccc1-c1ccc([C@H]2[C@H]3CN(S(C)(=O)=O)CCCCN3[C@H]2CO)cc1 ?
IDE exosite FP: -0.86

How did COc1ccccc1-c1ccc([C@H]2[C@@H](CO)N3CCCCN(C(=O)c4ccncc4)C[C@@H]23)cc1 do in these assays?
IDE exosite FP: -1.1

Results for CN1C(=O)c2cc(NC(=O)C3CCOCC3)ccc2OC[C@H]2O[C@@H](CC(=O)Nc3ccc4c(c3)CCCC4)CC[C@@H]21 ?
IDE exosite FP: -1.8

How did COc1cccc(S(=O)(=O)N2CCCCN3[C@@H](CO)[C@H](c4ccc(C#CC5CC5)cc4)[C@@H]3C2)c1 do in these assays?
IDE exosite FP: 3.2

How did O=C(CC1CC1)N1CC(=O)N2[C@H](CO)[C@H](c3ccc(C#Cc4cccc(F)c4)cc3)[C@@H]2C1 do in these assays?
IDE exosite FP: -3.2*

Results for CCCC#Cc1ccc([C@@H]2[C@H](CO)N3C(=O)CN(C(=O)c4cccnc4)C[C@@H]23)cc1 ?
IDE exosite FP: 0.55

How did COc1ccc(CN(C)C[C@H]2OCCCC[C@H](C)Oc3ccc(NC(=O)C4CCCCC4)cc3C(=O)N([C@H](C)CO)C[C@H]2C)cc1 do in these assays?
IDE exosite FP: 0.035

What do the screens show for `COc1cccc(CN2C[C@@H]3N[C@H](C2)C3c2ccc(-c3ccncc3)cc2)c1` (stereo not given in full)?
IDE exosite FP: 1.8

What do the screens show for `COc1ccc2c3c(n(C)c2c1)[C@@H](CO)N(Cc1cccc(F)c1)CC31CCN(C(=O)Cc2ccccc2)CC1`?
IDE exosite FP: -0.49

How did Cc1cccc(-c2ccc([C@H]3[C@@H](CO)N4C(=O)CN(C(=O)c5cnccn5)C[C@@H]34)cc2)c1 do in these assays?
IDE exosite FP: -9.3*

Screens from PubChem.
